# Where “and” joins values, the source holds several entries; their conditions need not be identical. Equal entries are not always repeated. Records with an inconclusive call do not appear. Unmarked numbers belong to inactive results. Calls of active or inactive are those of the source. Calls come from the whole dose curve; as a rule, active = well fitted activation curve with a large enough effect; inconclusive = small, poorly fitted or top-dose-only effect; inactive = no such curve, though single readings can be large or run the other way.
# Target: Cellular tumor antigen p53 (Homo sapiens) (UniProt P04637)
# Sequence (P04637 whole entry, looked up): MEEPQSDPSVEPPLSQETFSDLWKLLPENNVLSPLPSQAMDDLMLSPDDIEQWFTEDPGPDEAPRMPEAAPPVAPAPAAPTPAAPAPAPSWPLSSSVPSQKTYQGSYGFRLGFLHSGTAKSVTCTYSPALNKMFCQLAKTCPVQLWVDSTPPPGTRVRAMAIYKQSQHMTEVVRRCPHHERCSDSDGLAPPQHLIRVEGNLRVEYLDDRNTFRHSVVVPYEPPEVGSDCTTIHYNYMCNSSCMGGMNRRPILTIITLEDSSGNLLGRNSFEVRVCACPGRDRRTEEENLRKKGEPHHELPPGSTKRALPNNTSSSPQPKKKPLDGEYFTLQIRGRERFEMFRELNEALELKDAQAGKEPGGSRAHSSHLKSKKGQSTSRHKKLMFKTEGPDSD
# Experiment: Primary qHTS for small molecule compounds that upregulate eGFP-tagged delta133p53alpha (in N-terminal) cells. (AID 2060322); note: nearly all actives have a fitted effect of over 75% in size;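 for activation: cells pre-induced with doxycycline then dosed without doxycycline; series mostly up to about 56 µM; 0% = DMSO vehicle and 100% = reference activator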
# Conditions: NCI-H358 eGFP-delta133p53alpha fluorescence, 24 h; activation: active compounds read high
# Method in brief: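 NCI-H358 cells pre-induced 24 h with 10 ng/ml doxycycline for eGFP-delta133p53alpha, plated dox-free and exposed 24 h at 37C to titrated compounds. Fixed, Hoechst-stained; gated GFP peak intensity by laser scanning cytometry, normalized to DMSO (0%) and 57.5 uM 5-azacytidine (100%).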
# Potency is the fitted concentration of half-maximal effect.
Structure (SMILES),activation,Potency
COc1cc2c(NC3CCN(C)CC3)nc(N3CCCN(C)CC3)nc2cc1OCc1ccccc1,30.2%,
O=C(NNC(=O)c1ccc(CNS(=O)(=O)c2ccc(F)c(Cl)c2)cc1)c1ccccc1,15.5%,
C=CC[N+]1([C@H]2C[C@H]3[C@@H]4CC[C@H]5C[C@H](O)[C@@H](N6CCOCC6)C[C@]5(C)[C@@H]4CC[C@]3(C)[C@H]2OC(C)=O)CCCC1,4.45%,
CCCCC(CC)COC(=O)c1ccccc1C(=O)O (stereo not given),-12.6%,
O=C(O)[C@@H](O)[C@H](O)[C@H](O)[C@@H](O)C(=O)O,-1.67%,
NC(=O)NC1NC(=O)NC1=O (stereo not given),-17.5%,
Cc1cccc(C)c1NC(=O)CN1CCCC1,10%,
Oc1cccc(-c2c3nc(c(-c4cccc(O)c4)c4ccc([nH]4)c(-c4cccc(O)c4)c4nc(c(-c5cccc(O)c5)c5ccc2[nH]5)CC4)C=C3)c1,25.9%,
CC(=O)N[C@H]1[C@@H]([C@H](O)[C@H](O)CO)OC(C(=O)O)=C[C@@H]1N=C(N)N,-10.7%,
N=C1N=C(N)c2cc3ccccc3cc21,,35.5 µM (active)
CC(C(=O)O)c1ccc(C(=O)c2ccccc2)s1 (stereo not given),0%,
O=C(Nc1ncc(SCCN2CCCC2)s1)[C@]1(c2ccc(S(=O)(=O)C3CC3)cc2)C[C@@H]1C1CCCCC1,26.3%,
CC(C)(C)c1cc(C=O)cc(C(C)(C)C)c1O,-16.4%,
CN1CCN(c2cc3c(cc2F)c(=O)c(C(=O)O)cn3-c2ccc(F)cc2)CC1,20.1%,
CC[C@@H]([C@H](C)O)n1ncn(-c2ccc(N3CCN(c4ccc(OC[C@@H]5CO[C@@](Cn6cncn6)(c6ccc(F)cc6F)C5)cc4)CC3)cc2)c1=O,22.6%,
CC(=O)Nc1ccc(S(=O)(=O)Nc2ccc([N+](=O)[O-])cc2)cc1,-10.7%,
NC(=O)C1(N2CCCCC2)CCN(CCCN2c3ccccc3CCc3ccc(Cl)cc32)CC1,3.35%,
CC[C@]1(O)C[C@H]2CN(CCC3=c4ccccc4=N[C]3[C@@](C(=O)OC)(c3cc4c(cc3OC)N(C)[C@H]3[C@@](O)(C(N)=O)[C@H](O)[C@]5(CC)C=CCN6CC[C@]43[C@@H]65)C2)C1,31.2%,
CO[C@@H]1[C@@H](OC)[C@H](C)[C@@](O)(CC(=O)O)O[C@H]1[C@H](C)[C@H]1O[C@@]2(CC[C@@](C)([C@H]3CC[C@@](C)([C@@H]4O[C@@H]([C@H]5O[C@](C)(O)[C@H](C)C[C@@H]5C)C[C@@H]4OC4C[C@H](OC)[C@@H](OC)[C@H](C)O4)O3)O2)C[C@H](O)[C@H]1C (stereo not given in full),,8.71 µM (active)
O=C(CS(=O)Cc1ccco1)NC/C=C\COc1cc(CN2CCCCC2)ccn1 (stereo not given),-5.08%,

Structure (SMILES),activation,Potency
NC(N)=Nc1nc(CSCCC(N)=NS(N)(=O)=O)cs1,11%,
CC(=O)OC[C@H]1O[C@@](COC(C)=O)(O[C@H]2O[C@H](COC(C)=O)[C@@H](OC(C)=O)[C@H](OC(C)=O)[C@H]2OC(C)=O)[C@@H](OC(C)=O)[C@@H]1OC(C)=O,10.7%,
CC(=O)CC/C=C(\C)CC/C=C(\C)CC/C=C(\C)CCC=C(C)C,-15.3%,
CCCC(=O)OC[C@@H](OC(=O)CCC)[C@@H](OC(=O)CCC)[C@H](Cn1c2nc(=O)[nH]c(=O)c-2nc2cc(C)c(C)cc21)OC(=O)CCC,-33.3%,
CCCc1c(OCCCCc2nn[nH]n2)ccc(C(C)=O)c1O,-2.82%,
O=C(CCc1ccc(O)cc1)c1c(O)cc(O)cc1O[C@@H]1O[C@H](CO)[C@H](O)[C@H](O)[C@H]1O,1.26%,
Nc1nnnn1-c1ccccc1,29.9%,
CCOC(=O)c1ccc(O)c(O)c1,-23.2%,
C[C@H](NCc1ccc2c(c1)nc(NC(=O)c1ccc(-c3cn[nH]c3)s1)n2CCc1ccccc1)C(C)(C)C,,6.11 µM (active)
COc1cc2nc(N3CCN(C(=O)C4CCCO4)CC3)nc(N)c2cc1OC (stereo not given),1.69% and 38.8%,
Cc1cc2c(cc1S(N)(=O)=O)S(=O)(=O)CCC2,-27.6%,
Oc1cccc2[nH]ccc12,-5.08%,
C[C@@H](N)C(=O)O,5.02%,
CC(=O)N(c1onc(C)c1C)S(=O)(=O)c1ccc(N)cc1,-0.565%,
CC(=O)NC(=O)c1ccccc1O,1.69%,
[O-][n+]1cccc(/C(Cl)=N/OC[C@@H](O)CN2CCCCC2)c1,-6.69%,
COc1ccc2ccc(=O)oc2c1CC=C(C)C,-15%,
CCC(=O)Nc1ccc(O)cc1,-18.6%,
CCOc1ccccc1C(N)=O,-11.9%,
COC(=O)c1ccc(O)cc1,7.34%,
